Test results taken from the OligoGym collection.
Further: reference of the scale not given here.

What follows are sequences tested against TRIM48 (assay: pooled miR-30 sensor sort-seq; sequence = guide strand). Conditions: shRNA.
ATGTCGTTCTTAACACACCCAA was tested, and the sensor-assay potency score (higher = more potent) was -1.03.
AACATCTTCTTTGTCTCCCTGT gave a sensor-assay potency score (higher = more potent) of 0.214.
Work on TTAACAGCTTCTCCCAGTGTTC yielded a sensor-assay potency score (higher = more potent) of -1.29.
For AAACCGAACCTATTTGTCCTGT, the sensor-assay potency score (higher = more potent) was 0.0588.
In the case of TTTCTCTGCTGTATTGTCTTTA, the sensor-assay potency score (higher = more potent) is reported as -0.0647.
Work on TGTCGTTCTTAACACACCCAAG yielded a sensor-assay potency score (higher = more potent) of -1.51.
TTCTCTGATTTTCACAAGCTTT showed a sensor-assay potency score (higher = more potent) of -1.29.
For TTCTCTGCTGTATTGTCTTTAT, the sensor-assay potency score (higher = more potent) was -1.43.
TGCTGTATTGTCTTTATGCATT was tested, and the sensor-assay potency score (higher = more potent) was -1.57.
In the case of TTCTTTAACAGCTTCTCCCAGT, the sensor-assay potency score (higher = more potent) is reported as -0.186.
In the case of TTCTCAAATCTCCACATCGGAA, the sensor-assay potency score (higher = more potent) is reported as -1.49.
For TTTCTTTAACAGCTTCTCCCAG, the sensor-assay potency score (higher = more potent) was -0.688.

Each sequence was assayed against TRIM50 in the same assay as above. Conditions: shRNA.
Sequence TGCTGTAGTCGAAGCGCTCAGG has a sensor-assay potency score (higher = more potent) of -1.06.
AAAACTTTCCGGAAGAGCCTTT showed a sensor-assay potency score (higher = more potent) of -0.209.
Sequence TCCAACTTGAGAGGCTCCGGGG has a sensor-assay potency score (higher = more potent) of -1.47.
For TTCCGGATGAACTTGTGGTGGT, the sensor-assay potency score (higher = more potent) was -0.035.
For TGAACTTGTGGTGGTCCTCATT, the sensor-assay potency score (higher = more potent) was -1.36.
TCATAGTGCAGGTAGAGCCCGA was tested, and the sensor-assay potency score (higher = more potent) was -0.353.
TGGAACTTCCGGATGAACTTGT gave a sensor-assay potency score (higher = more potent) of -0.0502.
Work on TAGTCGAAGCGCTCAGGCTGGC yielded a sensor-assay potency score (higher = more potent) of -0.915.
In the case of TTCAGCTTGCCCTTACGGCTGG, the sensor-assay potency score (higher = more potent) is reported as -0.338.
TTGGGCAGGGAGCTGCTGCCGT showed a sensor-assay potency score (higher = more potent) of -1.11.
TTGTGGTGGTCCTCATTGCCGA gave a sensor-assay potency score (higher = more potent) of -1.14.
Sequence TTCGCCCTGCTCATAGTGCAGG has a sensor-assay potency score (higher = more potent) of -1.35.
